Results filed as inconclusive are left out. The source made the active and inactive calls. Unless noted, the call rests on the fitted dose curve; in most records, active means well fitted curve in the direction sought with a large enough effect in the repeat runs; inconclusive means weak or mixed curves; inactive means flat fitted curve, though single readings scatter.
Tests used:
[1] = qHTS assay to test for compound auto fluorescence at 535 nm (green) in HEK293 cells (AID 720680)
[2] = qHTS assay to test for compound auto fluorescence at 460 nm (blue) in HEK293 cell free culture (AID 720681)
In short: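 Compounds were added to cell-free DMEM with 10% FBS and fluorescence read directly. The blue channel used 405 nm excitation and 460 nm emission, with triamterene as the reference fluorophore.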

[3] = qHTS assay to test for compound auto fluorescence at 535 nm (green) in HEK293 cell free culture (AID 720682)
In short: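 Using fluorescein as calibrant, autofluorescence was quantified at 485/535 nm in cell-free DMEM containing 10% FBS after pintool addition of compound or vehicle.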

[4] = qHTS assay to test for compound auto fluorescence at 590 nm (red) in HEK293 cell free culture (AID 720683)
In short: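 Cell-free wells of DMEM with 10% FBS received compound, and intrinsic fluorescence was read at excitation/emission 540/590 nm. Values expressed as equivalence to Rose Bengal sodium.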

[5] = qHTS assay to test for compound auto fluorescence at 590 nm (red) in HepG2 cell free culture (AID 720684)
In short: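 Auto fluorescence equivalency versus Rose Bengal sodium, red channel Ex/Em 540/590 nm; compounds in cell-free MEM/10% FBS; DMSO vehicle control.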

[6] = qHTS assay to test for compound auto fluorescence at 460 nm (blue) in HepG2 cell free culture (AID 720685)
In short: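 Cell-free plates of MEM plus 10% FBS received 23 nL compound or DMSO vehicle; blue-channel (405/460 nm) intensity scored against triamterene as reference fluorophore.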

[7] = qHTS assay to test for compound auto fluorescence at 535 nm (green) in HepG2 cell free culture (AID 720686)
[8] = qHTS assay to test for compound auto fluorescence at 460 nm (blue) in HepG2 cells (AID 720687)
In short: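 HepG2 cells in MEM with 10% FBS, attached overnight at 37 C, were exposed to compound or DMSO for 1 hr at 37 C, 5% CO2. Blue fluorescence was read at 405/460 nm, with triamterene as reference fluorophore.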

[9] = target: Glucocorticoid receptor (Homo sapiens) (UniProt P04150); experiment: qHTS assay to identify small molecule agonists of the glucocorticoid receptor (GR) signaling pathway (AID 720691; active means well fitted activation curve with a large enough effect in the signal ratio in the repeat runs, not every such curve was filed as active; the % refers to the signal ratio)
Glucocorticoid receptor (Homo sapiens), sequence (P04150 whole entry, looked up): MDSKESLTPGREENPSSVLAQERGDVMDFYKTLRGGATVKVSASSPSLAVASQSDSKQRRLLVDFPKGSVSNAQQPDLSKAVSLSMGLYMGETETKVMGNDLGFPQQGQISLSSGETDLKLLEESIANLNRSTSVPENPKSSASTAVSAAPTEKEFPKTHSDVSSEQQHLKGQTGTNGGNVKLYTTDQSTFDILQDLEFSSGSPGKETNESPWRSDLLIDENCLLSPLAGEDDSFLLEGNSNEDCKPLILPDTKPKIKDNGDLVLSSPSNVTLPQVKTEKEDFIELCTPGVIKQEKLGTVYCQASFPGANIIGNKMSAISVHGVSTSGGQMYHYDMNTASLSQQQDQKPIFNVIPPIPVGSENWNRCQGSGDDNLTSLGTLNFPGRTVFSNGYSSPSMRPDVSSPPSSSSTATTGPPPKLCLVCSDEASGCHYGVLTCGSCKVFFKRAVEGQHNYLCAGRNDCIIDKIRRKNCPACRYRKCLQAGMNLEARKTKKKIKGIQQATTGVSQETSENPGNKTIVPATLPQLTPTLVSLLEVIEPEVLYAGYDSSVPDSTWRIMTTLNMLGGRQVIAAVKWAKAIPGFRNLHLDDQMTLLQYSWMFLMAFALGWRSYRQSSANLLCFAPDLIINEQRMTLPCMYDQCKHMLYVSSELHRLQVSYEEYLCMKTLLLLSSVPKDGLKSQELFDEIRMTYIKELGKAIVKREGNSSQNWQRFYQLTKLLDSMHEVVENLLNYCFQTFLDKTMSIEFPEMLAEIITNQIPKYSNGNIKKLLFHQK
In short: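 Measures GR pathway activation through a GRE-beta-lactamase reporter stably integrated in HeLa cells, with 18 h compound treatment at 37 C and fluorescence detection using a FRET substrate.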

[10] = target: Glucocorticoid receptor (Homo sapiens) (UniProt P04150); experiment: qHTS assay to identify small molecule antagonists of the glucocorticoid receptor (GR) signaling pathway (AID 720692; active means well fitted inhibition curve with a large enough effect in the signal ratio in the repeat runs, not every such curve was filed as active; the % refers to the signal ratio)
In short: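 Tox21 10K library screened in concentration-response for blockade of dexamethasone (5 nM final)-induced GRE-bla reporter activity in HeLa cells; 18 h treatment, fluorescence read.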
On the % scale 0 is the no-effect control and ±100 the full control effect.

CC(Cl)COP(=O)(OCC(C)Cl)OCC(C)Cl (stereo not drawn)
inactive: outcome [1] | outcome [2] | outcome [3] | outcome [4] | outcome [5] | outcome [6] | outcome [7] | outcome [8] | Potency [9] | outcome [10]

CCCCCCCCCCCCC
inactive: outcome [1] | outcome [2] | outcome [3] | outcome [4] | outcome [5] | outcome [6] | outcome [7] | Potency [9] | outcome [10]

O=C(O)c1c(Cl)ccc(Cl)c1Cl
inactive: outcome [1] | outcome [2] | outcome [3] | outcome [4] | outcome [5] | outcome [6] | outcome [7] | outcome [8] | Potency [9] | outcome [10]

NCCc1ccn[nH]1
inactive: fluorescence, % of fluorescein [1] -0.0168% [at 18.6 µM] | fluorescence, % of fluorescent control [2] -0.0158% [at 18.6 µM] | activity change [3] 0.0838% [at 18.6 µM] | fluorescence, % of fluorescent control [4] -0.0073% [at 18.6 µM] | fluorescence, % of Rose Bengal [5] 0.001% [at 18.6 µM] | fluorescence, % of fluorescent control [6] -0.0614% [at 18.6 µM] | fluorescence, % of fluorescein control [7] -0.0021% [at 18.6 µM] | fluorescence, % of fluorescent control [8] -0.0013% [at 18.6 µM] | outcome [10]

F[Si-2](F)(F)(F)(F)F
inactive: outcome [1] | outcome [2] | outcome [3] | outcome [4] | outcome [5] | outcome [6] | outcome [7] | Potency [9] | outcome [10]

CO[Si](CCCS)(OC)OC
inactive: outcome [1] | outcome [2] | outcome [3] | outcome [4] | outcome [5] | outcome [6] | outcome [7] | Potency [9] | outcome [10]

CC(=O)OC(C)c1ccccc1 (stereo not drawn)
inactive: outcome [1] | outcome [2] | outcome [3] | outcome [4] | outcome [5] | outcome [6] | outcome [7] | outcome [10]

O=C(O)c1ccccc1C(=O)OCc1ccccc1
inactive: outcome [1] | outcome [2] | outcome [3] | outcome [4] | outcome [5] | outcome [6] | outcome [7] | Potency [9] | outcome [10]

CCOC(=O)CC#N
inactive: outcome [1] | outcome [2] | outcome [3] | outcome [4] | outcome [5] | outcome [6] | outcome [7] | outcome [8] | Potency [9] | outcome [10]

Cc1cccc(NC(=S)N(C)C)c1
inactive: outcome [1] | outcome [2] | outcome [3] | outcome [4] | outcome [5] | outcome [6] | outcome [7] | Potency [9] | outcome [10]

NC(=O)C1(N2CCCCC2)CCN(CCCC(=O)c2ccc(F)cc2)CC1
inactive: outcome [1] | outcome [2] | outcome [3] | outcome [4] | outcome [5] | outcome [6] | outcome [7] | Potency [9]

C=C[C@@H](C)CCC=C(C)C
inactive: outcome [1] | outcome [2] | outcome [3] | outcome [4] | outcome [5] | outcome [6] | outcome [7] | Potency [9] | outcome [10]

O=C(O)c1ccccc1C(=O)Nc1ccc(S(=O)(=O)Nc2nccs2)cc1
inactive: outcome [1] | outcome [2] | outcome [3] | outcome [4] | outcome [5] | outcome [6] | outcome [7] | Potency [9] | outcome [10]

CCCCC(CC)C(=O)OC(C)C (stereo not drawn)
inactive: outcome [1] | outcome [2] | outcome [3] | outcome [4] | outcome [5] | outcome [6] | outcome [7] | outcome [8] | Potency [9] | outcome [10]

C=CCOCC(O)CCl (stereo not drawn)
inactive: outcome [1] | outcome [2] | outcome [3] | outcome [4] | outcome [5] | outcome [6] | outcome [7] | Potency [9] | outcome [10]

C=COCCOCCOC=C
inactive: outcome [1] | outcome [2] | outcome [3] | outcome [4] | outcome [5] | outcome [6] | outcome [7] | Potency [9] | outcome [10]

Cc1nc(C)nc(N2C[C@@H](C)N(c3ccnc([C@@H](C)O)n3)[C@@H](C)C2)n1
inactive: outcome [1] | outcome [2] | outcome [3] | outcome [4] | outcome [5] | outcome [6] | outcome [7] | outcome [8] | Potency [9] | outcome [10]

C=CCOC(=O)c1ccc(C(=O)OCC=C)c(C(=O)OCC=C)c1
inactive: outcome [1] | outcome [2] | outcome [3] | outcome [4] | outcome [5] | outcome [6] | outcome [7] | Potency [9]

CC(=O)c1ccc(OCC(=O)N2CCCCC2)cc1
inactive: outcome [1] | outcome [2] | outcome [3] | outcome [4] | outcome [5] | outcome [6] | outcome [7] | Potency [9] | outcome [10]

CN=C(NC#N)NCCSCc1csc(N=C(N)N)n1
inactive: outcome [1] | outcome [2] | outcome [3] | outcome [4] | outcome [5] | outcome [6] | outcome [7] | Potency [9] | outcome [10]

C[C@@H]1C[C@H]2[C@@H]3C[C@H](F)C4=CC(=O)C=C[C@]4(C)[C@@]3(F)[C@@H](O)C[C@]2(C)[C@@]1(O)C(=O)CO
inactive: fluorescence, % of fluorescein [1] 0.12% [at 18.6 µM] | fluorescence, % of fluorescent control [2] -0.0209% [at 18.6 µM] | activity change [3] 0.0847% [at 18.6 µM] | fluorescence, % of fluorescent control [4] -0.0134% [at 18.6 µM] | fluorescence, % of Rose Bengal [5] 0.414% [at 18.6 µM] | fluorescence, % of fluorescein control [7] 0.0581% [at 18.6 µM]

Source: PubChem BioAssay (Tox21)
